Test systems include SR leukemia; RPMI-8226 leukemia; OVCAR-8 ovarian; OVCAR-5 ovarian; OVCAR-4 ovarian; SK-OV-3 ovarian; OVCAR-3 ovarian; HS 578T breast; NCI/ADR-RES ovarian; IGROV1 ovarian.
Assay in all cases: NCI-60 one-dose screen, 48 h (100 = growth as untreated, 0 = no growth, -100 = all killed)
Holding throughout (conditions): 10 µM unless noted

The structures appear in SMILES notation. This is part of a sample that, as a whole, favours compounds with a hit. Of some 83,000 tested, about 20% had one in any assay.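 Interpretation: 100, growth as untreated; towards 0, rising growth inhibition; 0, no net growth; 0 to -100, cell death. Compounds scoring below 10 were considered active.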 Unmarked numbers belong to inactive results. Activity calls are given as the source filed them.

In the case of `C=C1C(=O)O[C@H]2[C@H]1CC/C(COC(=O)/C=C/c1c[nH]c3ccccc13)=C\CC[C@@]1(C)O[C@@H]21`, the growth in the test with SR leukemia is -19.7% (active); in the test on RPMI-8226 leukemia, -34.3% (active); in the test with OVCAR-8 ovarian, -34.4% (active); in the test on OVCAR-5 ovarian, -42.1% (active); in the test on OVCAR-4 ovarian, -91.9% (active); in the test on SK-OV-3 ovarian, 50.8%. Also, the growth with OVCAR-3 ovarian is -91.5% (active); in the test with HS 578T breast, -6.76% (active); with NCI/ADR-RES ovarian, -26.9% (active).

In the case of `CC(=O)O[C@]1(C(C)=O)CC[C@H]2[C@@H]3C=C(Cl)C4=CC(=O)CC[C@]4(C)[C@H]3CC[C@@]21C`, the growth in the test on SR leukemia was 92.1%; in the test with RPMI-8226 leukemia, 92.7%; in the test with OVCAR-8 ovarian, 101%; in the test on OVCAR-5 ovarian, 101%; in the test with OVCAR-4 ovarian, 100%; in the test on SK-OV-3 ovarian, 107%. Also, the growth with OVCAR-3 ovarian is 121%; in the test with NCI/ADR-RES ovarian, 99.6%.

Turning to `C=CCn1c(SCC(=O)Nc2ccc(C(=O)/C=C/c3cc(OC)c(OC)c(OC)c3)cc2)nnc1-c1cc(-c2ccc(S(C)(=O)=O)cc2)nc2ccccc12`, the growth in the test on SR leukemia was 13.9%; with RPMI-8226 leukemia, -5.82% (active); in the test with OVCAR-8 ovarian it was 68.6%; in the test on OVCAR-5 ovarian, 112%; in the test on OVCAR-4 ovarian it was 94.5%; in the test on SK-OV-3 ovarian, 127%. Moreover, the growth with OVCAR-3 ovarian was 85.9%; with HS 578T breast, 95.3%; with NCI/ADR-RES ovarian it was 91.3%.

Turning to `CCN1C(=O)N(CC)C2NC(SC)=NC21` (stereo not drawn), the growth in the test with SR leukemia was 107%; with RPMI-8226 leukemia, 157%; in the test with OVCAR-8 ovarian, 104%; in the test on OVCAR-5 ovarian, 88.9%; in the test with OVCAR-4 ovarian it was 103%; with SK-OV-3 ovarian, 104%. In addition, the growth with OVCAR-3 ovarian is 102%; with HS 578T breast it was 94.1%; in the test with NCI/ADR-RES ovarian, 99.7%.

As to `CN(C)Cc1c(-c2ccccc2)[nH]c2ccccc12`, the growth was 95.6% in the test on SR leukemia; 85.7% in the test on RPMI-8226 leukemia; 102% in the test with OVCAR-8 ovarian; 96.1% in the test with OVCAR-5 ovarian; 117% with OVCAR-4 ovarian; 81.7% in the test on SK-OV-3 ovarian. Besides, the growth in the test on OVCAR-3 ovarian is 103%; in the test on HS 578T breast it was 100%; with NCI/ADR-RES ovarian, 98.2%.

`Cc1ccc(Nc2cc(=S)nc(N)[nH]2)cc1C`: the growth with SR leukemia was 97.5%; in the test on RPMI-8226 leukemia it was 100%; in the test with OVCAR-8 ovarian, 97.4%; in the test with OVCAR-5 ovarian it was 100%; with OVCAR-4 ovarian it was 108%; in the test on IGROV1 ovarian it was 96%. Moreover, the growth in the test on OVCAR-3 ovarian is 115%; with HS 578T breast it was 98.6%; in the test with NCI/ADR-RES ovarian it was 105%.

On to `Cc1ccc(C2CC(c3cccc(Nc4ccncc4)c3)=NN2c2ccccc2)cc1` (stereo not drawn), for which the growth in the test on SR leukemia was -13.3% (active); in the test on RPMI-8226 leukemia, -48.7% (active); in the test on OVCAR-8 ovarian, -50.7% (active); with OVCAR-5 ovarian it was -93.4% (active); with OVCAR-4 ovarian, -86.5% (active); in the test with IGROV1 ovarian it was -92.7% (active). The figures for the growth in the test with OVCAR-3 ovarian, with HS 578T breast and in the test with NCI/ADR-RES ovarian were -89.2% (active), -57.5% (active) and -72.8% (active), respectively.

As to `COc1cccc(CNCCN2C(=O)c3ccc4c5c(ccc(c35)C2=O)C(=O)N(CCNCc2cccc(OC)c2)C4=O)c1`, the growth was -27.8% (active) in the test with SR leukemia; -14.8% (active) with RPMI-8226 leukemia; 68.3% in the test with OVCAR-8 ovarian; 120% in the test with OVCAR-5 ovarian; 75.9% with OVCAR-4 ovarian; 75.9% in the test on IGROV1 ovarian. Besides, the growth with OVCAR-3 ovarian is 24.6%; in the test on HS 578T breast, 121%; in the test on NCI/ADR-RES ovarian it was 88.8%.

In the case of `CN1C(=O)N(C)[C@H]2NC(NN)=N[C@H]21`, the growth was 100% in the test on SR leukemia; 118% in the test with RPMI-8226 leukemia; 103% with OVCAR-8 ovarian; 98.8% in the test with OVCAR-5 ovarian; 103% with OVCAR-4 ovarian; 98.9% with IGROV1 ovarian. The figures for the growth in the test on OVCAR-3 ovarian, in the test on HS 578T breast and in the test with NCI/ADR-RES ovarian were 109%, 95.2% and 105%, respectively.

For `CC1(c2ccccc2)NC(=O)N(CC(=O)Nc2cccc(I)c2)C1=O` (stereo not drawn), the growth in the test with SR leukemia was 71.1%; with RPMI-8226 leukemia it was 74.1%; in the test with OVCAR-8 ovarian it was 91.9%; in the test on OVCAR-5 ovarian it was 89.7%; in the test on OVCAR-4 ovarian, 90.3%; with SK-OV-3 ovarian, 87.5%. Moreover, the figures for the growth in the test with OVCAR-3 ovarian, in the test with HS 578T breast and with NCI/ADR-RES ovarian were 90.2%, 44.9% and 92.7%, respectively.

Consider `CC1CCN(C(=O)OCc2nc3nc(Cl)nc(N4CCOCC4)c3[nH]2)CC1`, for which the growth in the test on SR leukemia was -28.6% (active); in the test with RPMI-8226 leukemia it was -29.7% (active); in the test with OVCAR-8 ovarian, -29% (active); in the test on OVCAR-5 ovarian, -38.2% (active); in the test on OVCAR-4 ovarian it was -54.1% (active); in the test with SK-OV-3 ovarian, 62.8%. Also, the figures for the growth with OVCAR-3 ovarian, with HS 578T breast and in the test on NCI/ADR-RES ovarian were -92.8% (active), -13.5% (active) and -18.6% (active), respectively.

On to `C=C(C)[C@H]1CC/C(C)=C/CC[C@]2(C)O[C@H]2CC/C(COC(=O)[C@@H](OC(C)=O)[C@H](NC(=O)c2ccccc2)c2ccccc2)=C\[C@@H]1O`, for which the growth is 51.2% in the test on SR leukemia; 54.8% with RPMI-8226 leukemia; 93.9% in the test with OVCAR-8 ovarian; 106% with OVCAR-5 ovarian; 85.7% in the test on OVCAR-4 ovarian; 94.1% in the test on SK-OV-3 ovarian. For the same compound, the growth with OVCAR-3 ovarian is 104%; in the test with HS 578T breast, 91%; with NCI/ADR-RES ovarian, 88.1%.

As for `Cn1c(COC(=O)NCCn2ccnc2)nc2c(N3CCOCC3)nc(-c3ccccc3)nc21`, the growth was 1.63% (active) in the test with SR leukemia; -29.4% (active) in the test with RPMI-8226 leukemia; -12.9% (active) with OVCAR-8 ovarian; -91% (active) with OVCAR-5 ovarian; -87.8% (active) in the test with OVCAR-4 ovarian; -96% (active) in the test with IGROV1 ovarian. The growth was -89.7% (active) in the test with OVCAR-3 ovarian, -33% (active) in the test with HS 578T breast and -1.95% (active) in the test on NCI/ADR-RES ovarian.

With `Cn1c(COC(=O)NCCc2ccccn2)nc2c(N3CCOCC3)nc(Cl)nc21`, the growth with SR leukemia was 3.5% (active); in the test with RPMI-8226 leukemia, -22.7% (active); in the test with OVCAR-8 ovarian, 4.96% (active); in the test with OVCAR-5 ovarian, -65% (active); with OVCAR-4 ovarian, -59.3% (active); in the test on SK-OV-3 ovarian it was 90.3%. For the same compound, the results for the growth in the test with OVCAR-3 ovarian, in the test with HS 578T breast and in the test with NCI/ADR-RES ovarian were -88% (active), -25% (active) and 18.9%, respectively.

With `CC(=O)OCC(=O)C1(O)C(C)CC2C3C=C(C)C4=Cc5c(cnn5-c5ccccc5)CC4(C)C3C(O)CC21C` (stereo not drawn), the growth in the test on SR leukemia is 2.76% (active); in the test on RPMI-8226 leukemia it was -18.3% (active); in the test on OVCAR-8 ovarian, 44.9%; in the test on OVCAR-5 ovarian, 25.3%; in the test with OVCAR-4 ovarian, 43.2%; in the test with SK-OV-3 ovarian, 43.1%. Further, the values for the growth with OVCAR-3 ovarian and with NCI/ADR-RES ovarian were 11.5% and 35%, respectively.

(Values after PubChem BioAssay (NCI).)
